The values below come from ChEMBL document CHEMBL3988442, “University of Dundee, Small-Polar-MMV Screening Library” (2021).

For some of these results: Potency and affinity values are given separately.

Common to all, as to set-up: scale not given: direction of the effect not stated beside the values
Test [1] concerns the target Protein translocase subunit SecA (Escherichia coli (strain K12)) (UniProt P10408). Description: Assay to Identify E. coli SecA ATPase Inhibitors. In kind it is functional. Conditions: 30 µM.
The target in test [2] is T1, Ubiquitin-activating enzyme e1, putative (Leishmania donovani (strain BPK282A1)) (UniProt E9BSI1).
T1 sequence (whole entry): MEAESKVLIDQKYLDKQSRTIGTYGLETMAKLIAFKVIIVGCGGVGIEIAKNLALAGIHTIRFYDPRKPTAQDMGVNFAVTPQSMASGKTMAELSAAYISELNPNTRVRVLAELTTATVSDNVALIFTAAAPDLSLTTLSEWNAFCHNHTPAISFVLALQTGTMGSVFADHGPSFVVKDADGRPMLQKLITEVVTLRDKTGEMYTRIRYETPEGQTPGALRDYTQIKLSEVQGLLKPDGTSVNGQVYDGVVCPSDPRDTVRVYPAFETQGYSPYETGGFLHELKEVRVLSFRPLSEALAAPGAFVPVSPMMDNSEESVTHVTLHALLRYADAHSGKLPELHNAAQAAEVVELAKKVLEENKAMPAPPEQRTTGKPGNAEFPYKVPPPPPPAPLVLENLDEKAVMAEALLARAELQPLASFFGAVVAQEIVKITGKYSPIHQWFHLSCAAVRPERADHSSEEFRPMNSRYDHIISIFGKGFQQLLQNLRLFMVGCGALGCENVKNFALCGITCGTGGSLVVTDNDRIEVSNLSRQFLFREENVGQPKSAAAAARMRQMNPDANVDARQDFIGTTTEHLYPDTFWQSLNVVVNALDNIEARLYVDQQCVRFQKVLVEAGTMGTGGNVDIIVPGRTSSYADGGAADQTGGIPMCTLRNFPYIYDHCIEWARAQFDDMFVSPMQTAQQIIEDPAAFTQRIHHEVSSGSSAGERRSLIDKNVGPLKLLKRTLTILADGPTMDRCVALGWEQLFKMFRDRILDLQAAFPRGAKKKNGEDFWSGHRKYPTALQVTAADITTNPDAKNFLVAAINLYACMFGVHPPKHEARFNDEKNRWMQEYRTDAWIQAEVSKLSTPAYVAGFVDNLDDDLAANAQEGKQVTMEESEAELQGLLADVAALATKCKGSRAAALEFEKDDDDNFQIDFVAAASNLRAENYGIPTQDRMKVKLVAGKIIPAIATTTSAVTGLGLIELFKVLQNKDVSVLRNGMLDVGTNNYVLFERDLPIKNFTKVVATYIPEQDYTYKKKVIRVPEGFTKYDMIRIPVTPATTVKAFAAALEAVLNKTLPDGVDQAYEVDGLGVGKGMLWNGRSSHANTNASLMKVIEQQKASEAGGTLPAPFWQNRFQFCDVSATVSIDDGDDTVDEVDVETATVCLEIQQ
Description: Leishmania donovani Ubiquitin Activating Enzyme (LdE1). In kind it is functional. The conditions noted are these: 30 µM.

Test [3] addresses AMP-activated protein kinase, AMPK (Homo sapiens) (UniProt P54646+O43741+P54619+Q9UGJ0+Q9Y478+Q13131+Q9UGI9). Description: AMP-dependent Kinase enzyme assay. An in vitro enzyme assay that detects ADP turnover that is directly proportional to AMPK activity. This uses naive AMPK that is activated during the assay with MK-8722. The conditions noted are these: 30 µM. The class given is functional.

Test [4] has as its target Sialic acid-binding Ig-like lectin 9 (Homo sapiens) (UniProt Q9Y336). Description: Hs-Siglec9 ALPHAscreen SOP 20170721. Conditions: 10 µM.
Test [5] has as its system Trypanosoma cruzi. Description: Trypanosoma cruzi phosphomannomutase and mannose-1-phosphate guanylyltransferase assay. The conditions noted are these: 10 µM. In kind it is functional.
The target in test [6] is T2, Arginase-2, mitochondrial (Homo sapiens) (UniProt P78540).
T2 sequence (whole entry): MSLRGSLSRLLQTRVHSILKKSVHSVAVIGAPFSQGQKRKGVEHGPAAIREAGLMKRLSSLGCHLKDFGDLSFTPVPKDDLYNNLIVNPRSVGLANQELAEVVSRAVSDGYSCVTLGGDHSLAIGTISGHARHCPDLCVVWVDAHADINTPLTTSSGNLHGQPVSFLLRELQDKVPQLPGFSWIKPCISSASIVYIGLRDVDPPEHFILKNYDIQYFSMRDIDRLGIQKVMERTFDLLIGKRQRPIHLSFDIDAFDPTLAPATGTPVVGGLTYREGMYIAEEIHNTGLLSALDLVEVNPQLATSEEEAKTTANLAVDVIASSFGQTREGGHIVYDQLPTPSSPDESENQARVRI
The test is described as follows: in vitro enzyme assay to detect the production of urea directly proportional to the activity of Arginase II. Also: in the data most compounds retested in dose-response had high values. In kind it is functional. Conditions: 33.3 µM.

Test [7] deals with T3, Proteasome subunit beta (Trypanosoma cruzi) (UniProt O96673).
T3 sequence (whole entry): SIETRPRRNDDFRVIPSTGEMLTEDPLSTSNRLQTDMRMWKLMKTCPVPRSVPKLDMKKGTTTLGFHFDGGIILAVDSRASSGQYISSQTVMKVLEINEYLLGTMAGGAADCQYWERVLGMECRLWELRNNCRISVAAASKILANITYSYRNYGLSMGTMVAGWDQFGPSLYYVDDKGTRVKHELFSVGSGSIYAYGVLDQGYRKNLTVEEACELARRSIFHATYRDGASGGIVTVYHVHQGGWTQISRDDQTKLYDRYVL
The test is described as follows: Trypanosoma cruzi proteasome chymotrypsin-like activity (TcProtChymo) assay. Also: in the data most compounds retested in dose-response had high values. The class given is functional. The conditions noted are these: 9.37 µM.

The species named for test [8] is Homo sapiens. Description: To identify inhibition of the IFN signalling (Jak-Stat) pathway via expression of an eGFP reporter gene under the control of an IFN-stimulated response element (ISRE) containing MxA promoter. In kind it is functional. The conditions noted are these: 30 µM. (A reporter such as luciferase makes a cellular process visible.)
Test [9] deals with T4, Tyrosyl-tRNA synthetase, putative (Trypanosoma cruzi (strain CL Brener)) (UniProt Q4DSP6).
T4 sequence (whole entry): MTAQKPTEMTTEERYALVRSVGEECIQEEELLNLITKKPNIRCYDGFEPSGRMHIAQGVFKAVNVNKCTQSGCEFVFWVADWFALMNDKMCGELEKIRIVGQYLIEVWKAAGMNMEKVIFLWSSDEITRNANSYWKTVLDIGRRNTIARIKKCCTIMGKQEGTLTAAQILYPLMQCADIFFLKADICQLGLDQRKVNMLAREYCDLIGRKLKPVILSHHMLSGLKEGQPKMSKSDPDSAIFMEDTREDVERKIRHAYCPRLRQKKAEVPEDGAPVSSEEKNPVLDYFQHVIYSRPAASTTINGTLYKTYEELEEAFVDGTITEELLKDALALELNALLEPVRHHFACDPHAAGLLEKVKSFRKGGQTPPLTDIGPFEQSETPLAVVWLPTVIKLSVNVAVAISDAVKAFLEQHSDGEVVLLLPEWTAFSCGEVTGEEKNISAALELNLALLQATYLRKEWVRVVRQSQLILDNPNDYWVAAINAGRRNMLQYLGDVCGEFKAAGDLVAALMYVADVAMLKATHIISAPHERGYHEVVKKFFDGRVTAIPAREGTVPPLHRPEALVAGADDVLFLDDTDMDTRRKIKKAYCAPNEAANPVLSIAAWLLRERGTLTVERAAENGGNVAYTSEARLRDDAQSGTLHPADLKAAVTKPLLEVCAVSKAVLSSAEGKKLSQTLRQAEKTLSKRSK
The test is described as follows: Trypanosoma cruzi tyrosyl tRNA synthetase (TcYRS) _High Tyrosine SOP. Also: in the data most compounds retested in dose-response had high values. Conditions: 30 µM. In kind it is functional.

The target in test [10] is T4, Tyrosyl-tRNA synthetase, putative (Trypanosoma cruzi (strain CL Brener)). Description: Trypanosoma cruzi tyrosyl tRNA synthetase (TcYRS) SOP. Conditions: 30 µM. The class given is functional.
In test [11] the target is Chromo domain-containing protein 1 (Saccharomyces cerevisiae (strain ATCC 204508 / S288c) (Baker's yeast)) (UniProt P32657). Description: ScCHD-1 Enzyme Inhibition Assay. Also: in the data most compounds retested in dose-response had high values. In kind it is functional. Conditions: 30 µM.
Chain of Chromo domain-containing protein 1 (Saccharomyces cerevisiae (strain ATCC 204508 / S288c) (Baker's yeast)) (P32657 whole entry, the tested form may be a part): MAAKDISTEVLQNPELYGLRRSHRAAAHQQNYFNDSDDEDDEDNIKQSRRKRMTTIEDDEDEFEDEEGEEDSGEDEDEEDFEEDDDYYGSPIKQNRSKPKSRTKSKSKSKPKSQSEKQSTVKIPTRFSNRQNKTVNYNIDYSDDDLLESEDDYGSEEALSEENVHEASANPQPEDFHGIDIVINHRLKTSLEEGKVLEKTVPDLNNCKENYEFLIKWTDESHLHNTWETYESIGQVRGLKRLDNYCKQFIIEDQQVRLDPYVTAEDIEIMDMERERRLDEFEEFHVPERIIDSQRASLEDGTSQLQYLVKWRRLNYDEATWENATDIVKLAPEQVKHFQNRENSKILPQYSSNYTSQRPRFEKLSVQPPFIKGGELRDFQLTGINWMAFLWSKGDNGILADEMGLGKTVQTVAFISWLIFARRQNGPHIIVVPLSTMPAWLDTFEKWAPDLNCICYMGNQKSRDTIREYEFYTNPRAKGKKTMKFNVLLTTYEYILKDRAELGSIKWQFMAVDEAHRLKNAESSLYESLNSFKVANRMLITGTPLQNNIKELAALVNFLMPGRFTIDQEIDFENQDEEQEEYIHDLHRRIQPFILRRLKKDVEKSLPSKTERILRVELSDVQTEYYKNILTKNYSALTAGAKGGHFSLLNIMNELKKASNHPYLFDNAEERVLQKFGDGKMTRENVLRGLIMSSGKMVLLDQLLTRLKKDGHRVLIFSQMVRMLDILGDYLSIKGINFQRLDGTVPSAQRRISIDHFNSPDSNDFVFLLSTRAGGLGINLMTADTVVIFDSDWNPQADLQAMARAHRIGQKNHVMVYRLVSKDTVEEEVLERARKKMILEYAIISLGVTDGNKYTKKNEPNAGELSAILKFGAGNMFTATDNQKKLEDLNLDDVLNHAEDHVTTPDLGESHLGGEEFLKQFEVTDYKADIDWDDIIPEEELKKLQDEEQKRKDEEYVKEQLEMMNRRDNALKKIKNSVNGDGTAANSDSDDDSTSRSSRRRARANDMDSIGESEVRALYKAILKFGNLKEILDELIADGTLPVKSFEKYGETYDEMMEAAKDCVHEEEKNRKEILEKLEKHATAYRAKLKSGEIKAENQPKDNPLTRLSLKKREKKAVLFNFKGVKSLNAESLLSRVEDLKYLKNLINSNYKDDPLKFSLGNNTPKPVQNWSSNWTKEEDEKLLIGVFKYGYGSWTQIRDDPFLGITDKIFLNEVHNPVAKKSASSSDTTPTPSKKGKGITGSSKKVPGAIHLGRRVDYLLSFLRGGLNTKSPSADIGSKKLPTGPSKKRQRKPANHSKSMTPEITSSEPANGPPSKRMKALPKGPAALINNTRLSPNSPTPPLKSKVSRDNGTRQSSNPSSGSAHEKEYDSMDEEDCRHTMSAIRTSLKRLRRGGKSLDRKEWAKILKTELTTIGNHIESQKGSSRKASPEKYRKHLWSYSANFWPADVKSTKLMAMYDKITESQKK

Chain of Sialic acid-binding Ig-like lectin 9 (Homo sapiens) (Q9Y336 whole entry): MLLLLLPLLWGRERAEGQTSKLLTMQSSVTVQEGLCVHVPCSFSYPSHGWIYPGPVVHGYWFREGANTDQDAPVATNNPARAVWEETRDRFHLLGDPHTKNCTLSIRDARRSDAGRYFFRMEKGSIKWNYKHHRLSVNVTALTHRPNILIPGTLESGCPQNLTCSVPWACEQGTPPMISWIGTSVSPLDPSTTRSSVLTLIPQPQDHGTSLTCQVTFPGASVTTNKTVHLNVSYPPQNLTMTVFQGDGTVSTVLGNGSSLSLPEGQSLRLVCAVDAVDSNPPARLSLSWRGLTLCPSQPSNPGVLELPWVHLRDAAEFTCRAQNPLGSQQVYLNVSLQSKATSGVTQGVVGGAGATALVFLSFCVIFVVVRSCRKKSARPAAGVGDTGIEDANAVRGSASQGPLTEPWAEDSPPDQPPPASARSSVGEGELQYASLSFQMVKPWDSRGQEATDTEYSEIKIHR
Chain of Protein translocase subunit SecA (Escherichia coli (strain K12)) (P10408 whole entry): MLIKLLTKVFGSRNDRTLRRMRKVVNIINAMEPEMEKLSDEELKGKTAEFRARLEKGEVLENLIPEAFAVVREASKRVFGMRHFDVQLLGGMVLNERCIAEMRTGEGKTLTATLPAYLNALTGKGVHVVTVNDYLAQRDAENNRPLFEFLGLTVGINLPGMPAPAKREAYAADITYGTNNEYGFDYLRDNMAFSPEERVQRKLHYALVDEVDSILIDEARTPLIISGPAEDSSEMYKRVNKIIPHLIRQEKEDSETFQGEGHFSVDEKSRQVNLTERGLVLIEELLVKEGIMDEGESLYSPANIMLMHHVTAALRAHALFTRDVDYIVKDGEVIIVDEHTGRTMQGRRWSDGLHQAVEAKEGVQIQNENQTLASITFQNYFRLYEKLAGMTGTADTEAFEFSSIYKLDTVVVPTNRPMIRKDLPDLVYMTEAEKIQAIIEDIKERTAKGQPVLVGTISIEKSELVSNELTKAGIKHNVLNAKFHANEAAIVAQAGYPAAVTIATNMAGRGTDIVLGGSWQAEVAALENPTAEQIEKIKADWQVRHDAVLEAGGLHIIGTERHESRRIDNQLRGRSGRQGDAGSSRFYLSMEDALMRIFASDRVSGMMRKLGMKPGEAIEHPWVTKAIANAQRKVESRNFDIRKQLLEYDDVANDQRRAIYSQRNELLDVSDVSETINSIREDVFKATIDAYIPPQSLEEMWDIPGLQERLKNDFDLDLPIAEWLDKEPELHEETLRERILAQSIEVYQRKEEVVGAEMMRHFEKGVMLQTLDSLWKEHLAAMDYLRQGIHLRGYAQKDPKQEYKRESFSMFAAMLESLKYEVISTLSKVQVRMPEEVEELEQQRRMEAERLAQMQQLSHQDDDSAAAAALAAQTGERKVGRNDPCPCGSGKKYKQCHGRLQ

As to `CCN(CC(=O)NC)S(=O)(=O)N1CCCCCC1`, the Percent Effect is -5.53% in test [1]; 10.8% in [2]; -3.76% in test [3]; 4.7% in test [4]; -0.489% in [5]; 3.72% in test [6]. In addition, the Percent Effect in test [7] is 6.61%; in [8], 8.47%; in [9] it was 4.3%; in test [10], 13.6%; in test [11] it was -2.62%.
On to `CS(=O)(=O)NC1CCN(C(=O)NCCc2ccccc2F)CC1`, for which the Percent Effect in test [1] is -4.12%; in test [2] it was 8.11%; in test [3], -6.29%; in [4], 9.26%; in test [5], 2.14%; in [6] it was 2.03%. Moreover, the Percent Effect in [7] was 12%; in test [8], 10.3%; in [9], 6.93%; in test [10], 25.6%; in test [11], -11.2%.
On to `Cn1ccc(C(=O)NC2CCC23CCN(C(=O)N2CCCC2)CC3)c1` (stereo not drawn), for which the Percent Effect was -3.06% in [1]; 16.2% in test [2]; 3.04% in test [3]; -9.67% in test [4]; 3.42% in test [5]; -6.05% in test [6]. The Percent Effect in test [7] was 19.2%; in test [8], -7.3%; in [9], 6.49%; in [10], 15.4%; in test [11], 1.18%.
Regarding `NC(=O)C1CCN(C(=O)c2ccn(-c3ccc(F)cc3)n2)C1` (stereo not drawn), the Percent Effect in test [1] is -2.82%; in test [2], 5.41%; in test [3], 0.129%; in test [4], -2.22%; in [5] it was -6.96%; in [6], 4.25%. Besides, the Percent Effect in test [7] is 5.39%; in test [8], 6.15%; in test [9], 4.95%; in [10] it was 11%; in test [11], 1.99%.
As to `CC(C)n1cc(S(=O)(=O)N2CCCCC2)cn1`, the Percent Effect in test [1] was -5.5%; in test [2], 14.7%; in test [3], -5.08%; in test [4], 14.1%; in test [5], 0.393%; in test [6] it was -2.29%. For the same compound, the Percent Effect was 15.7% in test [7]; 2.73% in test [8]; 6.35% in test [9]; 15.4% in test [10]; -8.47% in test [11].
Consider `CC(=O)N1CCCCC1c1cc(C(=O)N2CCOCC2)[nH]n1` (stereo not drawn), for which the Percent Effect in test [1] was -1.41%; in [2], 14.9%; in test [3] it was 11%; in test [4] it was -1.29%; in test [5], -1.38%; in test [6], -0.232%. Moreover, the Percent Effect in test [7] was 6.86%; in [8], 2.98%; in [9], 5.38%; in test [10], 14.3%; in test [11] it was -10.1%.
As to `Cc1noc(C)c1CN1CC[C@H]2OCC[C@@H](C(=O)NCC3CC3)[C@@H]2C1`, the Percent Effect in [1] was -4.39%; in test [2], 2.67%; in [3], 1.83%; in [4], 6.75%; in test [5], -1.54%; in [6], -25.3%. The Percent Effect was 8.21% in test [7]; -17.4% in test [8]; 0% in test [9]; 12.5% in test [10]; -5.06% in test [11].
For `Cc1ccc(N2CCCC(NCc3nc(C)c(C)o3)C2)nn1` (stereo not drawn), the Percent Effect in test [1] is -2.18%; in test [2], -1.27%; in test [3], -3.24%; in test [4], 1.76%; in [5], 9.54%; in test [6], -1.07%. Besides, the Percent Effect is -2.4% in test [7]; 2.43% in [8]; 3.12% in test [9]; 15.2% in test [10]; -25.4% in test [11].
